The results in this text go back to the antibiotic and cytotoxicity screens of Wong et al. (2023).

Hit rate of the full screen: of about 39,000 compounds, about 3,300 (8.5%) were called active. The entries come from a sample that favours actives as a whole.

For this assay, the system named is HepG2. Kind of assay: cytotoxicity call (relative viability < 0.9). To be noted: 10 µM.
In the case of `C[C@H]1CCCCO[C@@H](CN(C)Cc2ccc(C(=O)O)cc2)[C@@H](C)CN([C@@H](C)CO)C(=O)c2cc(NC(=O)Nc3ccc(F)cc3)ccc2O1`, the cytotoxicity call was “inactive”.

`C[C@H]1CN([C@@H](C)CO)C(=O)c2cccc(NC(=O)c3nc4ccccc4s3)c2O[C@@H]1CN(C)C(=O)Nc1ccc(F)cc1`: the cytotoxicity call is “inactive”.

For `COc1ccc(S(=O)(=O)N(C)C[C@H]2Oc3ccc(NC(=O)C4CC4)cc3C(=O)N([C@@H](C)CO)C[C@H]2C)cc1`, the cytotoxicity call was “inactive”.

On to `C[C@@H]1CN([C@H](C)CO)S(=O)(=O)c2ccc(C#CC3CCCC3)cc2O[C@@H]1CN(C)C(=O)Cc1ccncc1`, for which the cytotoxicity call is “inactive”. Turning to `C[C@@H]1CCCCO[C@@H](CN(C)C(=O)NC2CCCCC2)[C@@H](C)CN([C@H](C)CO)C(=O)c2cc(NC(=O)c3ccncc3)ccc2O1`, the cytotoxicity call was “inactive”. Regarding `C[C@@H]1CN([C@@H](C)CO)C(=O)c2cc(NC(=O)Nc3cccc4ccccc34)ccc2O[C@@H](C)CCCCO[C@@H]1CN(C)CC1CCCCC1`, the cytotoxicity call was “active”. The result for `Cc1ccc(S(=O)(=O)N(C)C[C@@H]2Oc3c(NC(=O)Nc4ccc(C(F)(F)F)cc4)cccc3C(=O)N([C@H](C)CO)C[C@H]2C)cc1` reads “inactive”; that for `C[C@@H]1CCCCO[C@@H](CN(C)S(C)(=O)=O)[C@H](C)CN([C@H](C)CO)C(=O)c2cc(NS(=O)(=O)c3cn(C)cn3)ccc2O1`, “inactive”. Consider `C[C@@H]1CN([C@H](C)CO)C(=O)c2cc(NC(=O)Cc3ccccc3)ccc2O[C@@H](C)CCCCO[C@@H]1CN(C)CC1CCCCC1`, for which the cytotoxicity call is “inactive”.

As for `C[C@@H]1CN([C@@H](C)CO)C(=O)c2cccc(NC(=O)Nc3cccc4ccccc34)c2O[C@@H]1CN(C)S(=O)(=O)c1cccs1`, the cytotoxicity call was “inactive”. The result for `CCc1nc2c(OCC(=O)c3ccc(Cl)cc3Cl)cccn2c1N(C)C(=O)COc1ccccc1` reads “active”; that for `O=C(C[C@H]1C[C@@H]2c3cc(NC(=O)NC4CCCC4)ccc3O[C@@H]2[C@@H](CO)O1)NCc1ccc2c(c1)OCO2`, “inactive”; that for `CC1=CC(=O)N(c2ccn(C)n2)C1=O`, “inactive”. The result for `O=C1O[C@@H](c2ccccc2)[C@@H](c2ccccc2)N2[C@@H](c3ccccc3OCCO)[C@]3(C(=O)Nc4ccc(C#CC5(O)CCCCCC5)cc43)[C@@H](C(=O)N3CCCCCCC3)[C@H]12` reads “inactive”.

Regarding `C=C(C)COc1ccc([N+](=O)[O-])cc1`, the cytotoxicity call is “inactive”. The result for `COc1ccc(S(=O)(=O)Nc2ccc3c(c2)CC(=O)N([C@@H](C)CO)C[C@H](C)[C@@H](CN(C)Cc2ccc(Oc4ccccc4)cc2)O3)cc1` reads “active”; that for `C[C@@H]1CCCCO[C@H](CN(C)C(=O)Nc2ccc(C(F)(F)F)cc2)[C@@H](C)CN([C@@H](C)CO)C(=O)c2cc(NC(=O)Nc3cccc4ccccc34)ccc2O1`, “inactive”. The result for `COc1ccc(CN(C)C[C@H]2Oc3ccc(NS(=O)(=O)c4c(C)noc4C)cc3CC(=O)N([C@H](C)CO)C[C@H]2C)cc1` reads “inactive”; that for `C[C@@H]1CCCCO[C@H](CN(C)S(=O)(=O)c2ccc(Cl)cc2)[C@H](C)CN([C@@H](C)CO)C(=O)c2cc(NS(=O)(=O)c3ccc(F)cc3)ccc2O1`, “active”. Regarding `CN(C)CCCNC(=O)[C@H]1[C@H](CO)[C@H]2Cn3c(ccc(-c4ccncc4)c3=O)[C@@H]1N2C(=O)C1CC1`, the cytotoxicity call was “inactive”. As to `Cc1noc(C)c1NC(=O)Nc1ccc2c(c1)C(=O)N([C@@H](C)CO)C[C@H](C)[C@@H](CN(C)Cc1ccncc1)OCCCC[C@H](C)O2`, the cytotoxicity call was “inactive”. The result for `COc1ccc(S(=O)(=O)Nc2ccc3c(c2)C(=O)N([C@@H](C)CO)C[C@@H](C)[C@@H](CN(C)C(=O)Nc2ccc(C(F)(F)F)cc2)OCCCC[C@H](C)O3)cc1` reads “inactive”; that for `C[C@@H]1CCCCO[C@H](CN(C)Cc2ccccc2)[C@H](C)CN([C@H](C)CO)C(=O)c2cc(NC(=O)Nc3ccc(F)cc3)ccc2O1`, “inactive”; that for `CC=Cc1ccc2n(c1=O)C[C@@H]1[C@@H](CO)[C@H](C(=O)NCCc3cn(C)cn3)N(C(=O)CC)[C@H]21`, “inactive”. With `CCc1nc2ccc(C(=O)NC3CCN(Cc4ccccc4)CC3)cn2c1N(C)CCN1CCOCC1`, the cytotoxicity call was “inactive”. Turning to `Cc1ccc(S(=O)(=O)N2C[C@H](O)COC[C@@H]3O[C@H](CC(=O)N[C@H]4CCN(Cc5ccccc5)C4)CC[C@H]32)cc1`, the cytotoxicity call was “inactive”.

On to `C[C@@H]1COC(=O)[C@@H](Cc2ccc(F)cc2)CCC=CC[C@@H](CC(=O)N[C@H](CO)Cc2ccccc2)C(=O)N1`, for which the cytotoxicity call was “inactive”. The result for `Cc1ccc(S(=O)(=O)N(C)C[C@H]2Oc3c(NC(=O)c4cnccn4)cccc3C(=O)N([C@@H](C)CO)C[C@@H]2C)cc1` reads “inactive”. With `C[C@H](CO)N1C[C@H](C)[C@@H](CN(C)S(=O)(=O)c2cccs2)OCCCC[C@H](C)Oc2ccc(NC(=O)Nc3ccc(C(F)(F)F)cc3)cc2C1=O`, the cytotoxicity call was “inactive”.

Regarding `C[C@H]1CN([C@@H](C)CO)C(=O)Cc2cc(NC(=O)C3CCCCC3)ccc2O[C@@H]1CN(C)C(=O)Nc1cccc2ccccc12`, the cytotoxicity call was “inactive”. Consider `C[C@H](CO)N1C[C@H](C)[C@@H](CN(C)S(C)(=O)=O)Oc2ccc(NS(=O)(=O)c3ccc(Cl)cc3)cc2CC1=O`, for which the cytotoxicity call was “inactive”. The result for `C[C@H]1CCCCO[C@H](CN(C)C(=O)Nc2cccc3ccccc23)[C@@H](C)CN([C@@H](C)CO)C(=O)c2cc(NC(=O)Cc3ccccc3)ccc2O1` reads “inactive”; that for `Cn1cnc(S(=O)(=O)N2C[C@H](O)COC[C@H]3O[C@H](CC(=O)NC4Cc5ccccc5C4)CC[C@@H]32)c1`, “inactive”; that for `C[C@@H]1CN([C@H](C)CO)C(=O)c2cc(C#CC(C)(C)O)cnc2O[C@H]1CN(C)Cc1cccc(C(=O)O)c1`, “inactive”. The result for `CN(C)CC#Cc1ccc([C@@H]2[C@H]3CN(C(=O)c4cccnc4)CC(=O)N3[C@H]2CO)cc1` reads “inactive”; that for `NC(Cc1c[nH]c2ccccc12)C(=O)O` (centres undefined), “inactive”; that for `C[C@H]1CN([C@@H](C)CO)C(=O)Cc2cc(NC(=O)C3CCCCC3)ccc2O[C@@H]1CN(C)Cc1ccc(-c2ccccc2)cc1`, “inactive”. As for `C[C@@H]1CN([C@H](C)CO)C(=O)c2cc(NC(=O)c3ccccc3)ccc2O[C@@H](C)CCCCO[C@@H]1CN(C)C(=O)Cc1ccccc1`, the cytotoxicity call was “inactive”. With `CN(C)CC(=O)N[C@@H]1CC[C@H](CCNC(=O)C2CCC2)O[C@H]1CO`, the cytotoxicity call is “inactive”. As to `C[C@H]1CN([C@@H](C)CO)C(=O)c2cc(NS(=O)(=O)c3cn(C)cn3)ccc2O[C@H]1CN(C)Cc1ccccc1`, the cytotoxicity call is “inactive”.

`C[C@@H]1CN([C@@H](C)CO)C(=O)Cc2cc(NC(=O)Nc3ccc(C(F)(F)F)cc3)ccc2O[C@@H]1CN(C)CC1CCCCC1`: the cytotoxicity call is “active”. For `COc1ccc(COCC23Oc4ccccc4[C@H]([C@H]2COC(=O)c2ccccc2)n2c(c4ccccc4c(-c4ccccc4)c2=O)N3C)cc1`, the cytotoxicity call was “active”. The result for `C[C@@H]1CN([C@H](C)CO)C(=O)c2cc(NC(=O)CCCN(C)C)ccc2O[C@H]1CN(C)Cc1ccc(Oc2ccccc2)cc1` reads “active”. The result for `CO[C@H]1CN(C)C(=O)c2cc(NS(=O)(=O)CC(F)(F)F)ccc2OC[C@@H](C)N(Cc2cccnc2)C[C@@H]1C` reads “inactive”; that for `C[C@H](CO)N1C[C@H](C)[C@@H](CN(C)C(=O)NC2CCCCC2)OCCCC[C@H](C)Oc2ccc(NC(=O)NC3CCCCC3)cc2C1=O`, “inactive”; that for `C[C@@H]1CN([C@@H](C)CO)S(=O)(=O)c2ccc(C#Cc3ccc(F)cc3)cc2O[C@H]1CN(C)S(=O)(=O)c1ccc(F)cc1`, “inactive”. The result for `C[C@@H]1CN([C@@H](C)CO)C(=O)c2cc(NS(=O)(=O)c3ccc(Cl)cc3)ccc2O[C@@H](C)CCCCO[C@@H]1CN(C)S(=O)(=O)c1cccs1` reads “inactive”; that for `COc1ccc(NC(=O)Nc2ccc3c(c2)C(=O)N([C@@H](C)CO)C[C@H](C)[C@@H](CN(C)C(=O)CCC(F)(F)F)OCCCC[C@@H](C)O3)cc1`, “inactive”. For `Cc1noc(C)c1S(=O)(=O)Nc1ccc2c(c1)CC(=O)N([C@@H](C)CO)C[C@H](C)[C@H](CN(C)S(=O)(=O)c1ccc(F)cc1)O2`, the cytotoxicity call is “inactive”.

On to `CC1(C)OC(=O)C2(C(=O)O1)[C@@H](c1ccc(-c3ccc(C(F)(F)F)cc3)cc1)CC(=O)C[C@H]2c1ccccc1`, for which the cytotoxicity call was “inactive”. Regarding `Cl.NCCc1ccc(O)c(O)c1`, the cytotoxicity call was “active”. Take `O=C1O[C@@H](c2ccccc2)[C@@H](c2ccccc2)N2[C@@H](c3ccccc3OCCO)[C@]3(C(=O)Nc4ccc(C#CC5=CCCCC5)cc43)[C@@H](C(=O)O)[C@H]12`: the cytotoxicity call is “inactive”. The result for `C[C@@H]1CCCCO[C@@H](CN(C)Cc2ccc(F)cc2)[C@H](C)CN([C@@H](C)CO)C(=O)c2cc(NC(=O)Nc3ccccc3)ccc2O1` reads “inactive”; that for `CC(C)(C)S(=O)N1Cc2cc(C(=O)NCc3ccc(Oc4ccccc4)cc3)nc(-c3cccc(-c4cccc(F)c4)c3)c2[C@@H]1CCO` (some centres undefined), “active”. The result for `C[C@@H]1CCCCO[C@@H](CN(C)Cc2ccc(C(F)(F)F)cc2)[C@H](C)CN([C@H](C)CO)C(=O)c2cc(NC(=O)NC3CCCCC3)ccc2O1` reads “active”.

Turning to `C[C@@H]1CN([C@H](C)CO)C(=O)c2cc(NC(=O)C3CC3)ccc2O[C@@H]1CN(C)Cc1ccc(Oc2ccccc2)cc1`, the cytotoxicity call is “inactive”. The result for `C[C@@H]1CN([C@@H](C)CO)C(=O)Cc2cc(NC(=O)Nc3ccc4c(c3)OCO4)ccc2O[C@@H]1CN(C)Cc1ccc(Cl)c(Cl)c1` reads “inactive”; that for `C[C@H]1CN([C@@H](C)CO)C(=O)Cc2cc(NC(=O)Nc3ccc(C(F)(F)F)cc3)ccc2O[C@H]1CN(C)Cc1ccc2c(c1)OCO2`, “inactive”. Turning to `O=C(NCc1nc2ccccc2[nH]1)C1=C[C@@H](c2ccc(C(F)(F)F)cc2)C[C@@H](OCc2ccc(CO)cc2)O1`, the cytotoxicity call was “inactive”.
